The text below walks through data of PubChem BioAssay (NCI).

About 83,000 compounds went through this panel and 20% of them were active in at least one assay; those are over-represented in the sample as a whole.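 Note: values are percent growth. 100 is the growth of untreated cells, values between 100 and 0 indicate rising inhibition; between -100 and 0 indicates cell death.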 A number with no mark means an inactive call. The source made the active and inactive calls. Rule for the calls: active = growth percent below 10; inactive = the rest.

This test has as its system HL-60(TB) leukemia. The test can be described thus: NCI-60 one-dose screen, 48 h (100 = growth as untreated, 0 = no growth, -100 = all killed). The following applies: 10 µM unless noted.
`COCCC[C@H]1O[C@@](O)([C@H](C)[C@@H]2CC(OC)C(O)/C=C(C)/C=C(C)/C=C(\C)C(OC3O[C@@H](C)[C@H](O)C(O)[C@@H]3O)C(C)/C=C(C)/C=C(OC)/C=C(\C)C(=O)O2)C(OC)C(O)[C@]1(C)O[C@H]1C[C@@H](O)[C@H](O[C@H]2C[C@](C)(O)[C@H](O)C(C)O2)C(C)O1` (stereo not given in full): the growth was 36%. As for `COC(=O)CNC(=O)c1cccc(-c2cc(=O)c3c(OC)c(OC)c(OC)cc3o2)c1`, the figure is 109%. Consider `O=C(CSc1nnc(-c2ccc(Cl)cc2)n1-c1ccccc1)Nc1ccc(Cl)cc1`, for which the growth was 79.8%. Consider `C/C=C/[C@@H]1C=C[C@@H]2C[C@H](C)CC[C@H]2[C@]1(C)/C(O)=C1/C(=O)[C@H](CO)N(C)C1=O`, for which the growth was 62.7%. On to `Cc1cc(=O)n2nc(-c3cn(C)c4ccc(Cl)cc34)sc2n1`, for which the growth was 92.5%. `O=C1NC(=O)c2c1c1c3ccccc3ccc1c1[nH]c3ccccc3c21`: the growth is 16.8%.

As for `C#Cc1nc(C2=C(C)/C(=N/OCc3ccccc3)CC2)cs1`, the growth was -54.1% (active). Take `O=C(NCCCNc1cc(-c2cn(-c3ccccc3)nc2-c2cccc(O)c2)ccn1)Nc1cccc(C(F)(F)F)c1`: the growth is 24.7%. The value for `COc1ccc(S(=O)(=O)NCCCNc2nccc(-c3cn(C(C)(C)C)nc3-c3ccc(Cl)c(OC)c3)n2)cc1` was 124%. With `CN1CC[C@@H]2[C@@]3(C)CC[C@H](O)C(C)(C)[C@@H]3CC[C@@]2(C)[C@]2(C)CC[C@@]3(CO)CCC(C)(C)C[C@@H]3C12` (stereo not given in full), the growth was 79.6%.

As to `Cc1cn(-c2cc(NC(=O)c3cncc(C#Cc4cnc5ccc(O[C@H]6CCOC6)nn45)c3)cc(C(F)(F)F)c2)cn1`, the growth is 37.6%. Consider `Brc1cc(-c2cc(-c3ccc4c(c3)OC=CO4)[nH]n2)cs1`, for which the growth is 91.6%.

As for `COc1cc(-c2nc3ccc(-c4nnc(SCC(=O)Nc5ccc(C(C)=O)cc5)o4)cc3[nH]2)cc(OC)c1OC`, the growth was 104%. Take `CNCCN(C)c1ccc(Nc2cc(NC3CC3)n3ncc(C#N)c3n2)cc1NC(C)=O`: the growth is -7.57% (active).

As for `O=C(Nc1cccc(C(F)(F)F)c1)c1cc(-c2ccc(F)cc2F)ccc1O`, the growth was -40.7% (active).
